Nrf2 ARE act – qHTS of Nrf2 Activators | Potency, µM (titrated, usually from 46.1 µM), inactives show at the highest dose activation, actives largely listed as activators | AREc32 ARE-luciferase reporter (MCF7-derived line), luminescence, 24 h | AID 624171, 2012 | 410,000 tested, 0.31% active; also: potency is read from the fitted curve at half-maximal effect; % of control where 0% means no effect; nearly all actives have a fitted effect of over 65% in size
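For detection, Steady-Glo was added and plates sat 30 min at RT; before that, AREc32_Fluc cells grown overnight in OPTI-MEM/5% FBS had been treated with 23 nL compound for 24 hr at 37 deg C.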
ClpP mod – qHTS Assay for Activators of ClpP. purified B. subtilis ClpP, FRET peptide cleavage, 20 min. AID 651965, 2013. ATP-dependent Clp protease proteolytic subunit (Bacillus subtilis (strain 168)), P80244. 340,000 tested, 1.9% active. Potency, µM (doses to about 57.5 µM), for the others: at the highest dose activity change, negative = active; active = well fitted falling curve with a large enough effect; inconclusive = small, poorly fitted or top-dose-only effect; inactive = no such curve, though single readings can be large or run the other way; also: potency is read from the fitted curve at half-maximal effect; the source files actives as falling curves though it sought activators and does not explain the sign; nearly all actives have a fitted effect of over 65% in size
Target sequence (P80244 whole entry, looked up): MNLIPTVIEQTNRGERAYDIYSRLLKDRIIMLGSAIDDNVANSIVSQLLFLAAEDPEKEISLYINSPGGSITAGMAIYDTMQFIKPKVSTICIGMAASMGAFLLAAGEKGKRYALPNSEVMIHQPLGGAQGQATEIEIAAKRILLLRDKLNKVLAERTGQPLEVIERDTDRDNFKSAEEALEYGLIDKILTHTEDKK
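Buffer: 100 mM Tris/HCl pH8, 100 mM KCl, 0.05% low protease BSA, 2.5% glycerol, 0.01% Tween-20. ClpP 10 microg/mL final; 20 min RT; delta FRET normalized to ADEP and DMSO controls.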
A549 tox – Nrf2 qHTS screen for inhibitors: counterscreen for cytotoxicity | AID 504648, 2011 | 390,000 tested, 0.16% active | Potency, µM (highest dose often 46 µM), without a hit: at the highest dose activity change, negative = cytotoxicity, most hits filed as inhibitors | A549 ARE-Fluc cells, CellTiter-Fluor viability, 18-24 h; also: potency is read from the fitted curve at half-maximal effect; % is scaled to controls: 0 for no effect and ±100 for the full control effect
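A549 ARE-Fluc cells in 5% FBS OPTI-MEM, 5000 cells/well, rested 2 h then exposed to compounds in concentration-response for 18-24 h at 37 °C. Viability by CellTiter-Fluor fluorescence (Ex 405/Em 525) after 30 min; luciferase luminescence (BugLite, 15 min, RT) read afterwards.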
miR-21 reporter – qHTS Assay for Modulators of miRNAs and/orActivators of miR-21 | HeLa miR-21 FLuc reporter, luciferase, 48 h | Potency, µM (top dose mostly 38.3 µM), inactives show at the highest dose activity change, positive = activation, usual class: activators | 340,000 tested, under 10 active | AID 2288, 2010;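 also: % of control where 0% means no effect; miR-21 action dims this reporter so a rising signal means less miR-21 action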
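HeLa miR-21-FLuc reporter line, endogenous miR-21; 2000 cells/well in DMEM/10% FBS; compound titration up to ~40uM final, 48 h, 37 degree Celsius; luciferase detection reagent, 15 min lysis, CCD luminescence.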
Nrf2 block – Nrf2 qHTS screen for inhibitors. A549 ARE-Fluc reporter, luciferase luminescence, 18-24 h. Potency, µM (doses to about 46 µM), for the others: at the top dose activity change, negative = inhibition, actives largely listed as inhibitors. 360,000 tested, 2.1% active; also: potency is read from the fitted curve at half-maximal effect; % is scaled to controls: 0 for no effect and ±100 for the full control effect; nearly all actives have a fitted effect of over 60% in size
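Concentration-response testing used A549 ARE_Fluc cells at 5000 cells/well. Following an 18-24 h compound incubation, viability was read by fluorescence (Ex 405/Em 525) and luciferase output by luminescence.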
IL2 activator – qHTS of IL-2 Activators; IL-2 activation reporter assay, cell-based qHTS; stimulated with anti-CD3/CD4/CD28 beads; in transgenic mouse T cells; activation, % (series mostly up to about 46 µM); 360,000 tested, 0.065% active; in the data active = activation above about 50%; inconclusive = mostly about 30% to 49%; also: 0% is about no effect
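Readout: EGFP and DsRed signals by fluorescent plate cytometry. Unstimulated transgenic mouse T cells received compound 60 min before antibody-bead stimulation, then incubated 18 h at 37 degrees C.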
The depositor's hits bear a star; u = inconclusive; x = no result given; [ ] = remark or other dose. This is a sample that favours compounds with a hit; in the whole collection about 3.7% have one here. Unless noted, calls follow the shape of the dose curve; as a rule, active = well fitted curve in the direction sought with a large enough effect; inconclusive = small, poorly fitted or top-dose-only effect, or another doubt; inactive = no such curve, though single readings can be large; an effect the other way counts as inactive or inconclusive.

SMILES	Nrf2 ARE act	ClpP mod	A549 tox	miR-21 reporter	Nrf2 block	IL2 activator
CC(C)(C)C(=O)Nc1cc2nn(-c3ccccc3)nc2cc1Cl	-1%	28µM*	5%	1%	u	-2
Clc1ccccc1/C=N/NC1=Nc2cccc3cccc1c23	17%	-2%	u	-53%	u	244*
O=C(CSc1nnc2ccc(-c3ccccn3)nn12)Nc1ccccc1	-1%	36%	-3%	x	4%	-3
CC(C)CCNC(=O)N1CCN(S(=O)(=O)c2ccc3c(ccn3C)c2)CC1	-1%	-1%	-8%	-4%	x	x
O=C(Cn1nc(-c2ccccc2)ccc1=O)NCc1ccc(F)cc1Cl	0%	-14%	2%	-14%	x	x
O=C(Nc1cc(-c2nc3ncccc3o2)ccc1Cl)c1cccs1	6.3µM*	u	-8%	4%	-2%	-1
CC1CCN(S(=O)(=O)c2ccc3c4c2CC(=O)N4CC(C)S3)CC1 (stereo unspecified)	10%	-4%	-8%	5%	21µM*	-1
Cc1ccc(C(=O)Nc2sc3c(c2C(=O)O)CCCC3)o1	0%	-6%	u	17%	u	-1
O=C1CC(c2c(Cl)cccc2Cl)c2c(ccc3ccccc23)N1 (stereo unspecified)	0%	-8%	-19%	10%	u	x
CC(=O)c1c(C)oc2c(Br)cc(NS(=O)(=O)c3ccc(Br)cc3)cc12	-1%	0%	5%	0%	x	x
CONC(=O)C[C@@H](C#N)NC(=O)[C@@H]1CCCN1C(=O)[C@@H](NC(=O)c1ccc(N)c(Cl)c1)C(C)(C)C	x	x	7%	x	2%	x
Cc1ccc(NC(=O)c2ccc(-c3nn(C)c(=O)c4ccccc34)cc2)cc1	0%	30%	-6%	-1%	u	-1
c1ccc(C(c2nnnn2C2CCCCC2)N2CCc3ccccc3C2)nc1 (stereo unspecified)	3%	2.5µM*	4%	-7%	-14%	1
CCC1=C(OC(=O)N(CC)CC)N2C(=O)OC(=NCC(=O)OC)[C@]2(C)[C@H]2C1=CC[C@H]1C(=O)NC(=O)[C@H]12	0%	0%	-5%	2%	3%	-3
Cc1cccc(Oc2ncnc3oc(-c4ccccc4)cc23)c1C	-1%	28µM*	x	-3%	u	1
COc1ccc(C2Nc3ccccc3C(=O)N2Cc2ccccc2)cc1COc1cccc(C)c1 (stereo unspecified)	x	x	-3%	x	-21%	x
COCCn1ccc2c(OCC(=O)Nc3ccccc3F)cccc2c1=O	6%	3%	-5%	-34%	x	x
COc1ccc(-c2nc(CNC(=O)Nc3ccccc3)c(C)o2)cc1	6%	-28%	-12%	-1%	x	x
CC(C)OC(=O)CSc1nc(N)c(C#N)cc1C#N	11%	x	1%	-71%	4%	0
COc1ccc(-c2nc3nc(C)cc(C)n3n2)cc1	22%	16µM*	-3%	-36%	u	0
CCC(=NCCc1c(C)[nH]c2ccc(OC(F)(F)F)cc12)C1=C(O)CC(c2ccccc2)CC1=O (stereo unspecified)	2%	0%	u	22%	21µM*	-1
Cc1nn(C)c(C(=O)NNC(=S)NCC(C)C)c1Cl	0%	8.9µM*	2%	-4%	-9%	-3
O=C(O)C(=O)/C(=C\c1cccc2ccccc12)c1ccc2ccccc2n1	-1%	16µM*	-8%	-12%	4%	1
COc1ccc(CCN(C)C(=O)c2cccc(S(=O)(=O)NCc3ccccc3)c2)cc1OC	2%	-1%	-6%	1%	u	-2
O=C1OCC2=C1C(c1ccc(F)cc1)Sc1ccccc1N2 (stereo unspecified)	-1%	-1%	-16%	21%	-27%	-1
SMILES	Nrf2 ARE act	ClpP mod	A549 tox	miR-21 reporter	Nrf2 block	IL2 activator
O=C(CCl)N(c1ccc(Cl)cc1)c1c[nH]c2ccccc12	-3%	-1%	u	u	21µM*	-1
CCN(CC(=O)Nc1ccc(OC)cc1)C(=O)c1ccc2[nH]c3c(c2c1)CC(C)CC3 (stereo unspecified)	0%	-8%	-7%	x	-4%	0
Cc1cc(NC(=O)CCSc2nc(-c3ccco3)cc(C(F)(F)F)n2)no1	0%	-9%	-8%	-1%	-2%	0
O=C(COC(=O)c1ccccc1NCCO)NCCC1=CCCCC1	1%	25µM*	1%	x	u	4
CCCN(C(=O)C1CCN(S(=O)(=O)c2ccc(OC)c(OC)c2)CC1)C1CCS(=O)(=O)C1 (stereo unspecified)	0%	14µM*	-1%	x	-12%	-1
O=C(c1ccc(Br)cc1)N1CCC(c2nc3ccccc3s2)CC1	5%	-1%	-13%	u	u	x
Cc1cccc(Cn2c(=O)n(CCC(=O)NCc3ccc4c(c3)OCO4)c(=O)c3sccc32)c1	0%	0%	-2%	-4%	14%	x
Nc1ncnc2c1nc(Cl)n2[C@@H]1O[C@H](CO)[C@@H](O)[C@@H]1O	x	-9%	-14%	x	21µM*	x
COc1ccc(OC)c(S(=O)(=O)N2CCN(S(=O)(=O)c3ccc4c(c3)OCCO4)CC2)c1	x	x	0%	x	-8%	x
O=S(=O)(Nc1cccc2ncccc12)c1cccs1	u	0%	u	u	21µM*	1
COc1cc2ncnc(NCc3cccs3)c2cc1OC	3%	-17%	-7%	-6%	-4%	0
O=C(Nc1ccccc1C(=O)NCCc1ccccc1)c1ccco1	2.8µM*	-2%	0%	-7%	x	0
Cc1cccc(NC(=O)c2ccc(-c3nc(CSc4ccccc4)c(C)o3)cc2)c1C	-1%	-2%	0%	15%	13µM*	x
COc1ccc(-c2cc3ccccc3nc2N)cc1OC	2%	4%	-1%	12%	16µM*	0
N/C(=N/OC(=O)c1ccccc1Cl)c1nonc1N	13µM*	x	-8%	-42%	u	0
CCSC1=C(C#N)C(c2ccccc2C)CC(=O)N1 (stereo unspecified)	0%	1%	14%[1.84 µM]	-3%	6%	-1

Screening results deposited in PubChem BioAssay by National Center for Advancing Translational Sciences (NCATS).
